{
  "source": "PubChem BioAssay (EPA / NIEHS)",
  "note": "“And” between values parts separate entries of the source, which are not always exact repeats. Equal entries are not always repeated. The source made the active and inactive calls. The calls were made as follows: active = hit-call score of the fitted dose curve at least 0.9, where 1 is the maximum; inactive = score below 0.9.",
  "data": [
    {"read-out": "Epidermal growth factor receptor (EGFR), EGFR (gene 1956)", "assay": "BSK_BE3C_EGFR: BioMAP Diversity Plus: BE3C Assay for Epidermal growth factor receptor (EGFR) Biomarker Activity (AID 2284281)", "details": "primary human bronchial epithelial cells", "description": "BSK_BE3C is a cell-based, multiplexed-readout assay that uses bronchial epithelial cell, a human lung primary cell, with measurements taken at 24 hours after chemical dosing in a 96-well plate.BSK_BE3C_EGFR is an assay component measured in the BSK_BE3C assay. It measures EGFR antibody related to regulation of gene expression using ELISA technology.Data from the assay component BSK_BE3C_EGFR was analyzed at the endpoint, BSK_BE3C_EGFR, in the positive analysis fitting direction relative to DMSO as the negative control and baseline of activity. Using a type of binding reporter, gain or loss-of-signal activity can be used to understand protein changes. To generalize the intended target to other relatable targets, this assay endpoint is annotated to the 'kinase' intended target family, where the subfamily is 'receptor tyrosine kinase'.\nThe levels of cell surface (or secreted, indicated by the prefix \"s\") biomarker endpoints were measured by ELISA. Overt cytotoxicity to cells in confluent adherent cultures (all systems other than the BT system) was assessed by measuring total protein levels using sulforhodamine B (SRB) staining in parallel cultures at the time of biomarker measurements, indicated as SRB endpoints. For proliferation assays for adherent cell types, individual cell types are cultured at sub-confluence and relative cell numbers quantified by SRB staining at time points optimized for each system (48 h: 3C and CASM3C systems; 72 h: BT and HDF3CGF systems; 96 h: SAg system). SRB was performed by staining cells with 0.1% SRB after fixation with 10% TCA and reading wells at 560 nm.Viability and proliferation of PBMC (T cells) was quantified by Alamar Blue reduction for the SAg and BT systems. For PBMC viability (referred to as PBMC Cytotoxicity within the assay endpoint names), cells were plated (75,000/well in a 96-well plate) and then chemical samples added for 1 h before addition of activators, SEB and TSST-1 (20 ng/mL final concentration each). Cells were incubated for 90 h. Then, Alamar Blue (20 uL/well) (Invitrogen, Cat DAL1100) was added for 6 h, and the plates were read with a fluorescence microplate reader at 546/580 nm (excitation/emission). For PBMC proliferation, cells were plated and activated as above but incubated for only 16 h prior to addition of Alamar Blue. Plates were read after 6 h.", "values": [
      {"smiles": "CCCCN(CCO)CCO", "outcome": "inactive"},
      {"smiles": "CCCO[Si](OCCC)(OCCC)OCCC", "outcome": "inactive"},
      {"smiles": "C=C(F)C(=O)OC(C(F)(F)F)C(F)(F)F", "outcome": "inactive"},
      {"smiles": "O=C(O)C(F)(F)C(F)(F)C(F)(F)C(F)(F)C(F)(F)C(F)(F)C(F)(F)C(F)F", "outcome": "inactive"},
      {"smiles": "C=C(C)C(=O)OCCC(F)(F)C(F)(F)C(F)(F)C(F)(F)C(F)(F)C(F)(F)C(F)(F)C(F)(F)F", "outcome": "inactive"},
      {"smiles": "CC(C)CCCC(C)(C)O", "outcome": "inactive"},
      {"smiles": "OCC(F)(OC(F)(F)C(F)(OC(F)(F)C(F)(F)C(F)(F)F)C(F)(F)F)C(F)(F)F", "note": "(stereo not drawn)", "outcome": "inactive"},
      {"smiles": "CC(=O)c1ccc(C)cc1", "outcome": "inactive"},
      {"smiles": "CC(C)(CO)CO", "outcome": "inactive"},
      {"smiles": "c1ccc(OCCOc2ccccc2)cc1", "outcome": "inactive"},
      {"smiles": "CCn1cc(C(=O)O)c(=O)c2ccc(C)nc21", "outcome": "inactive"},
      {"smiles": "O=S(=O)(O)C(F)(F)C(F)(F)OC(F)(F)C(F)(F)F", "outcome": "inactive"},
      {"smiles": "O=C(O)C(F)(F)OC(F)(F)C(F)(F)OC(F)(F)C(F)(F)C(F)(F)C(F)(F)F", "AC50": "35 µM (active) and 17.7 µM (active)"}
    ]}
  ]
}
